Experimental data from PubChem BioAssay (NCI).
This is part of a sample that, as a whole, favours compounds with a hit. Of some 83,000 tested, about 20% had one in any assay.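 Negative percent growth values reflect cell death: -40 means 40% of the cells present at the start died, and -100 means all died.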 A number with no mark means an inactive call. The source made the active and inactive calls.

These compounds were tested on SK-MEL-28 melanoma (assay: NCI-60 one-dose screen, 48 h (100 = growth as untreated, 0 = no growth, -100 = all killed)). Conditions: 10 µM unless noted.
Experimental: Growth inhibition of the SK-MEL-28 human tumor cell line is measured as a screen for anti-cancer activity. Cells are grown in 96 well plates and exposed to the test compound for 48 hours. Compounds are tested at a single concentration, which is 10^-5 M for most compounds. The reported endpoint is percent growth (GI% or GIPRCNT), where numbers from 0 - 100% represent growth inhibition, and numbers from -100% - 0 represent cell death. For example, a value of 40 represents 60% growth inhibition. A value of 0 means no net growth occurred over the course of the experiment. A value of -40 indicates 40% of cells at the beginning of the experiment died by the end of the experiment. A value of -100 means all cells are dead at the end of the experiment.
NCI-60 Human Tumor Cell Lines Screen was performed using the standard one-dose NCI protocol, which is described in more detail at https://dtp.cancer.gov/discovery_development/nci-60/default.htm.
Compounds with GIPRCNT values below 10 were considered active. Activity score was based on GIPRCNT using the following formula: […]
Score is 0 for GIPRCNT values of 100 or above, 50 for GIPRCNT values of 0, and 100 for GIPRCNT values of -100.

SMILES | growth
NS(=O)(=O)c1cccc(Nc2nc(SCC(=O)c3ccc(Br)cc3)nc3ccccc23)c1 | 84.4%
Cc1c(NC(=O)CSc2nc3sc4c(c3c(=O)n2-c2ccc(Cl)cc2)CCCC4)c(=O)n(-c2ccccc2)n1C | 89.2%
COc1ccc(-c2nc3ccc(-c4nnc(SCC(=O)Nc5ccc(C(C)=O)cc5)o4)cc3[nH]2)cc1 | 112%
O=C1[C@H]2Cc3c([nH]c4ccccc34)[C@@H](c3ccc(Br)cc3)N2C(=O)CN1C1CCN(Cc2ccccc2)CC1 | 70.3%
COc1ccc(N/N=C/c2c(-c3ccc(S(C)(=O)=O)cc3)nc3ccccn23)cc1 | 51.5%
Nc1c(C(=O)Nc2ccc(Cl)cc2)sc2nc(-c3cnccn3)cc(-c3cccs3)c12 | 64.8%
COc1ccc(/C=C2\SC(=Nc3cc(C)[nH]n3)NC2=O)cc1 | 85%
C#Cc1nc(C2=C(C)C(OC(=O)CCC(=O)O)CC2)cs1 (stereo not given) | 115%
N#Cc1nc(-c2ccccc2)oc1N1CCC(CO)C1 (stereo not given) | 103%
CN(C)c1ccc(-c2c(NC(C)(C)C)nc3c(OCCc4ccccc4)cccn23)cc1 | 35.1%
COc1ccccc1C(=O)CSc1nc(Nc2ccc(S(N)(=O)=O)cc2)c2ccccc2n1 | 96.8%
c1ccc(CNc2ncnc3ccc(-c4cnc5[nH]ncc5c4)cc23)cc1 | 82.7%
C[C@@H]1CN(c2ccc3ncc(C#Cc4cncc(C(=O)Nc5ccc(CN6CCN(C)CC6)c(C(F)(F)F)c5)c4)n3n2)C[C@H](C)O1 | -89.5% (active)
Nc1nc(N)c2c(n1)NC(c1ccc(C(F)(F)F)cc1)CC(c1ccc(Nc3nc(NCCO)nc(Nc4ccc(Cl)cc4)n3)cc1)=N2 (stereo not given) | -94.6% (active)
CCN1C(=S)N(CC)C2C1N=C(SC)N2/N=C/C=C/c1ccccc1[N+](=O)[O-] (stereo not given) | 105%
COc1ccc(COc2ccc(/C=C3/C(=O)Nc4cc(Cl)ccc43)cc2)cc1 | 98.7%
OC1CCN(CCCOc2c3ccccc3nc3c2oc2ccc(Cl)cc23)CC1 | 24.9%
O=C(N/N=C/c1ccc(Br)s1)c1[nH]c2ccc(Br)cc2c1-c1ccccc1 | 63.1%
CCCC(=O)NC(c1ccc(N(CC)CC)cc1)c1cc(C)c2cccnc2c1O (stereo not given) | 29.6%
NS(=O)(=O)c1cccc(Nc2nc(SCC(=O)c3ccc(Cl)cc3)nc3ccccc23)c1 | 89%

SMILES | growth
COc1ccc(C(=O)c2cc(C(=O)/C=C/c3c(Cl)cccc3Cl)c3cc(C)ccn23)cc1 | 108%
CSc1ccc2c(c1)N(C(=O)/C(C#N)=C/c1c[nH]c3ccccc13)c1ccccc1S2 | 58.5%
C#Cc1nc(C2=C(C)C(OC(C)=O)/C(=N/OC(C)=O)C2)cs1 (stereo not given) | 101%
N#Cc1nc(-c2ccccc2)oc1N1CC[C@@H](CO)C1 | 101%
O=C(CSc1nc2sc3c(c2c(=O)n1-c1ccc(Cl)cc1)CCCC3)N/N=C/c1ccc(F)cc1 | 108%
CCCC(=O)NC(c1ccc2c(c1)OC(F)(F)O2)c1cc(C)c2cccnc2c1O (stereo not given) | 17.1%
CC(C)(C)Nc1nc2c(OCCc3ccccc3)cccn2c1-c1ccc(O)cc1 | 66%
COc1ccc([C@@H]2c3[nH]c4ccccc4c3CC3C(=O)N(C4CCN(Cc5c(F)cccc5F)CC4)CC(=O)N32)c(OC)c1 (stereo not given in full) | 60.9% [5.26 µM]
CS(=O)(=O)c1ccc(-c2nc3ccccn3c2-c2nc3ccc([N+](=O)[O-])cc3[nH]2)cc1 | 98%
C=CCn1c(SCC(=O)c2ccccc2)nnc1-c1c[nH]c2ccccc12 | 105%
Cc1ccc(C(=O)Nc2cccc(C(F)(F)F)c2)cc1Nc1nc(-c2cnccn2)nc2c1cnn2C | 15.6%
Cc1ccc(CNS(=O)(=O)/N=C2\NC(=O)NC2=C(Cl)Cl)cc1 | 83.8%
C[C@@H](Nc1c(C#N)cnc2ccc(-c3cnc(N)nc3)cc12)c1ccccc1 | 20%
NS(=O)(=O)c1ccc(Nc2nc(Nc3ccccc3)nc(-n3nc(-c4ccccc4)cc3-c3ccccc3)n2)cc1 | 54.6%
CC(C)Sc1nc(Nc2ccc(S(N)(=O)=O)cc2)c(C#N)c(-c2ccc(F)cc2)n1 | 78%
CCN1C(=S)N(CC)C2C1NN=C1SC(c3ccccc3)=CC(=O)N12 (stereo not given) | 99.5%
O=C(N/N=C/c1ccc([N+](=O)[O-])o1)c1[nH]c2ccc(Br)cc2c1-c1ccccc1 | 55.9%
CN(C)CCCOc1c2ccc(Cl)cc2nc2c1oc1ccccc12 | -76.4% (active)
COc1cc(/C=C/C(=O)c2cc(OC)c(OC)c(OC)c2)ccc1OCc1ccc(F)cc1 | 81.1%
C#C[C@]1(O)CC[C@H]2[C@@H]3CC=C4c5sc(Nc6ccc(Cl)cn6)nc5CC[C@]4(C)[C@H]3CC[C@@]21C | -27% (active)
